This is a sample that favours compounds with a hit; in the whole collection about 28% have one here.
CYP2C9 activ: increases human cytochrome P450 2C9 activity. P11712. recombinant CYP2C9, luciferin-H conversion, luminescence; hits give high values; factor 1 = untreated enzyme, 0 = blocked. activation factor at 5 µM. actives 1.4% (n = 96,000);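 active = activation factor of 2 or more for CYP2C9 at a 5 µM dose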
Mac1 fbg enh: enhancers of human CD11b/CD18 binding to fibrinogen | K562 CD11b/CD18 adhesion to fibrinogen, ATPlite luminescence | activation, % at 10 µM | actives 0.07% (n = 93,000);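 active = 10 µM primary screen giving 50% or more activity, confirmed by 40% or more on retest at that dose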
Target sequence (P05107 whole entry, looked up, other chains not shown): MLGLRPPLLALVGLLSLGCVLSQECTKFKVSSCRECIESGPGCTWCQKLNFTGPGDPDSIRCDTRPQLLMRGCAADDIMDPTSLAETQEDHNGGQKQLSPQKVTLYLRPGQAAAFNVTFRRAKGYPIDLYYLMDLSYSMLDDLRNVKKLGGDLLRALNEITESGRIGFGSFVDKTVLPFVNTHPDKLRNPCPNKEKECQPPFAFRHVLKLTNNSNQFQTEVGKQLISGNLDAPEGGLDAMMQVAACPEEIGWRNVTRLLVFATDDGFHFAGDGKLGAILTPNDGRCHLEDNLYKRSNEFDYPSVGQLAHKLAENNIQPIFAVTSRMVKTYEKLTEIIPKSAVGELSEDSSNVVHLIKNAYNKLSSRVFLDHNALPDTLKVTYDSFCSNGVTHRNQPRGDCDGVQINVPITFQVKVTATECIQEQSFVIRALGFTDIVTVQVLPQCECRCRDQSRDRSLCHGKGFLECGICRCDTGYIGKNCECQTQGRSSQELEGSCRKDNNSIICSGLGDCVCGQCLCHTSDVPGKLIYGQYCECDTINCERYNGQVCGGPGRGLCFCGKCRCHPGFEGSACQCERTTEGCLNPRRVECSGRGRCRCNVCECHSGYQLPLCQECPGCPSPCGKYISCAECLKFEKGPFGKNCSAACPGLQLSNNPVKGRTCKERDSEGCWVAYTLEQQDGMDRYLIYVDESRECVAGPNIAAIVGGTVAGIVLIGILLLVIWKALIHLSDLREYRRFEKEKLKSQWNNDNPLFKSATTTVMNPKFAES
CYP2C19 inh: human CYP2C19 inhibition; P33261; CYP2C19 Supersomes, luciferin-H EGE luminescence, 30 min; inhibition, % at 5 µM; actives 21% (n = 96,000); AID 778;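 active = CYP2C19 inhibition above a set limit at 5 µM in the primary screen, cut at about 50% in these data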
CYP2C9 inh: human CYP2C9 inhibition; actives 20% (n = 96,000); P11712; AID 777; CYP2C9 Supersomes, luciferin-H conversion, luminescence; inhibition, % at 5 µM;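 active = blocking of liver enzyme CYP2C9 beyond about 50% at 5 µM, limit read from the data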
CYP2C19 act: activators of human cytochrome P450 2C19; recombinant CYP2C19, luciferin-H EGE luminescence; hits give high values; 0 = fully inhibited enzyme, 1 = untreated enzyme; activation factor at 5 µM; 96,000 tested, under 10 active;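 active = activation factor of at least 2 at 5 µM in the primary screen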
CD11b adhes inh: inhibitors of human CD11b/CD18 binding to fibrinogen; P05107+P11215; K562 CD11b/CD18 adhesion to fibrinogen, ATPlite luminescence; Mn2+ added to activate the integrin; inhibition, % at 10 µM; actives 0.54% (n = 93,000); AID 1497;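 active = primary inhibition of 50% or more at 10 µM, then 40% or more on retest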
Hits are given with their value; . = inactive; / = no result shown.

SMILES	CYP2C9 activ	Mac1 fbg enh	CYP2C19 inh	CYP2C9 inh	CYP2C19 act	CD11b adhes inh
Cc1ccc2c(c1)N(CCC(=O)NCc1cccnc1)C(=O)CO2	.	.	.	.	.	.
Cc1oc2ccc(O)c(CN3CCOCC3)c2c1C(=O)c1ccc(Cl)cc1	.	.	59	52	.	.
CCOC(=O)CC(N)c1ccc(OC)cc1 (stereo unspecified)	.	.	.	.	.	.
CN1C(=O)C(=O)N(CC(=O)N2CCc3ccccc32)C1=O	.	.	.	.	.	.
CCOC(=O)C1=C(C)NC(=O)NC1c1cc(Br)c(O)c(OC)c1 (stereo unspecified)	.	.	.	63.6	.	.
O=C(CN1CCN(Cc2ccccc2F)C1=O)NCc1ccco1	.	.	.	.	.	.
O=S(=O)(Nc1ccc2c(c1)oc1ccccc12)N1CCCC1	.	.	.	89.3	.	.
COc1ccc(C2C(=O)N(CCc3ccccc3)CC(=O)N2C2CCCC2)cc1 (stereo unspecified)	.	/	.	.	.	/
O=C(NCc1ccc(Cl)cc1)c1cc(-c2cccs2)on1	.	.	51	60	.	.
Cc1cccc(NC(=O)C2CC(=O)OC23CCCCC3)c1 (stereo unspecified)	.	.	76	.	.	.
N#CCCN(C(=O)COC(=O)c1ccc2c(c1)NC(=O)CS2)c1ccc2c(c1)OCCO2	.	.	.	.	.	.
O=C(CSc1nccn1-c1cccc(Cl)c1)NC1CCCC1	.	.	83.5	66.6	.	.
CCCC(=O)NC(Nc1ccccc1F)C(Cl)(Cl)Cl (stereo unspecified)	.	/	53	57	.	/
NS(=O)(=O)c1ccc(CNC(=O)CC23CC4CC(CC(C4)C2)C3)cc1	.	.	.	.	.	.
Cc1ccc(NS(=O)(=O)c2ccc3c(c2)c(=O)n(C)c(=O)n3C)cc1F	.	.	94.1	92.0	.	.
O=C(COC(=O)c1ccccc1NC(=O)c1ccco1)Nc1ccc2c(c1)OCO2	.	.	.	58	.	.
C=C(C)Cn1c(Sc2nc3ccccc3[nH]2)nc2c1c(=O)[nH]c(=O)n2C	.	.	87.5	.	.	.
O=C(CN1CCN(Cc2ccccc2Cl)C1=O)N1CCCCCC1	.	.	59	.	.	.
Cc1ccc(Sc2ncnc3onc(C)c23)cc1	.	.	67.4	.	.	.
Cc1ccc(C2CC(C(F)F)n3ncc(C(=O)Nc4cnn(Cc5ccccc5C)c4)c3N2)cc1 (stereo unspecified)	.	.	.	62	.	.
O=c1nc2n(c3c4c(sc13)CCC4)CCC2	.	.	.	.	.	.
CC1CCN(S(=O)(=O)c2ccc(S(=O)(=O)NCC(=O)C(C)(C)C)cc2)CC1	.	.	.	.	.	.
CCN(CC)S(=O)(=O)c1ccc(C(=O)N2CCCCC2)cc1	.	.	.	70.3	.	.
CC1(C)CC2(CCO1)OC(=O)CC2C(=O)NCCc1ccccc1 (stereo unspecified)	.	.	.	.	.	.
Cc1cc(Br)cc(C)c1OCCCCN(C)C	.	/	.	.	.	/
SMILES	CYP2C9 activ	Mac1 fbg enh	CYP2C19 inh	CYP2C9 inh	CYP2C19 act	CD11b adhes inh
CCCCC1(C(=O)OCC)CC(CN2CCOCC2)OC1=O (stereo unspecified)	.	.	.	.	.	.
COc1cc(OC)cc(-c2nnc(SCC(=O)NCc3cccs3)o2)c1	.	.	89	.	.	.
CC(C)NC(=O)CSc1nnc(-c2ccc(S(=O)(=O)N3CCCC3)cc2)n1CC1CCCO1 (stereo unspecified)	.	.	.	.	.	.
CCn1c2ccccc2c2cc(NC(=O)COC(=O)C3CCC(=O)N3)ccc21 (stereo unspecified)	2.1	.	.	.	.	.
CC(C)(C)OC(=O)N[C@@H](Cc1ccccc1)C(=O)N1CCC(C(=O)O)CC1	.	/	.	.	.	/
CCOC(=O)C1=C(C)NC(=O)NC1c1ccccc1Cl (stereo unspecified)	.	.	.	.	.	.
CC(=O)c1sc2nc(=O)c(C)nn2c1C	.	.	.	.	.	.
O=C1CC(c2ccc3c(c2)OCO3)Sc2nc3ccccc3n21 (stereo unspecified)	.	.	60	64	.	.
COc1cc(OC)c(NC(=O)CCc2nc(-c3ccc(C)cc3)no2)cc1Cl	.	.	.	78	.	.
Cc1cc(O)c(C(C)C)cc1NC(=O)Cn1nc(C)c2ccccc2c1=O	.	.	.	69.3	.	.
CCCNC(=O)c1ccc2c(c1)ncn2-c1ccccc1OC	.	.	.	.	.	.
C=CCn1c(SCC(=O)NC2CCCC2)nc2scc(-c3ccco3)c2c1=O	.	.	87.2	92.5	.	.
O=C(COC(=O)C1CCN(S(=O)(=O)c2cccs2)CC1)c1cc2ccccc2o1	.	.	.	.	.	.
O=C(Nc1cccc(S(=O)(=O)Nc2ccc(Cl)cc2)c1)c1ccc(Cl)nc1	/	.	/	/	/	.
CCOC(=O)C1CCCN(C(=O)COC(=O)C2=COCCO2)C1 (stereo unspecified)	.	.	.	.	.	.
Cc1ccc(-c2nnc(-c3ccc(NC(=O)c4ccco4)cc3)o2)cc1	.	.	66.6	79.1	.	.
COc1cccc(C(=O)N2CCN(C3CCN(Cc4ccccc4)CC3)CC2)c1	.	.	.	.	.	.
Cc1[nH]c2ccccc2c1/C=N/n1cnnc1	.	.	.	.	.	.
O=C(Nc1ccccn1)[C@@H]1CCC(=O)N1C(=O)OCc1ccccc1	.	.	.	.	.	.
COc1ccc(S(=O)(=O)Nc2nc3ccccc3nc2Nc2ccc3c(c2)OCO3)cc1	/	.	/	/	/	.
COc1cccc(C(c2nnnn2Cc2ccco2)N2CCN(c3cccc(C)c3C)CC2)c1OC (stereo unspecified)	.	.	56	70	.	.
CCOC(=O)c1ccc(NC(=O)CC2C(=O)N(c3ccccc3)C(=O)N2CCCOC)cc1 (stereo unspecified)	.	.	91.6	78.7	.	.
Cc1ccccc1Sc1ncnc2onc(C)c12	.	.	96.2	.	.	.
Cc1nn(CCC(=O)NNC(=S)NCC(C)C)c(C)c1Br	.	.	63	91	.	.
C=C(C)Cn1c(SCCCO)nc2c1c(=O)[nH]c(=O)n2C	.	.	.	.	.	.
CCOC(=O)c1cccc(NC(=O)CSc2nnc(C3CCCCC3)n2CC)c1	.	.	.	.	.	.
O=C(NCCN1CCCCCC1)C1CC(=O)N(CCc2ccccc2)C1 (stereo unspecified)	.	.	.	.	.	.
COc1ccccc1C(OC(=O)c1cccs1)C(=O)NCC1CCCO1 (stereo unspecified)	.	/	.	.	.	/
N=C1C(c2nc3ccccc3c(=O)[nH]2)=C(O)CN1CCO	.	.	.	.	.	.

High-throughput results deposited in PubChem by Sanford-Burnham Center for Chemical Genomics.
